# Measured values reported in PubChem BioAssay (NCI).
# About 83,000 compounds went through this panel and 20% of them were active in at least one assay; those are over-represented in the sample as a whole.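 Cells were grown in 96-well plates and exposed to the test compound at a single concentration for 48 hours; results are reported as percent growth, with values below 10 considered active.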 Unmarked numbers belong to inactive results. Active and inactive are the calls of the source.
# Legend:
# Experiment in all cases: NCI-60 one-dose screen, 48 h (100 = growth as untreated, 0 = no growth, -100 = all killed)
# NCI-H322M lung = settings: 10 µM unless noted
# HOP-62 NSCLC = settings: 10 µM unless noted
# NCI-H460 lung = settings: 10 µM unless noted
# HOP-92 NSCLC = settings: 10 µM unless noted
# NCI-H522 lung = settings: 10 µM
# A549/ATCC NSCLC = settings: 10 µM unless noted
# 786-0 renal = settings: 10 µM unless noted
# DU-145 prostate = settings: 10 µM unless noted
# K-562 leukemia = settings: 10 µM unless noted
# MALME-3M melanoma = settings: 10 µM unless noted
# MDA-MB-231 breast = settings: 10 µM unless noted
# RXF 393 renal = settings: 10 µM unless noted
# SF-268 CNS = settings: 10 µM unless noted
# SF-295 CNS = settings: 10 µM unless noted
# SF-539 CNS = settings: 10 µM unless noted
# UACC-257 melanoma = settings: 10 µM unless noted
# M14 melanoma = settings: 10 µM unless noted
# NCI-H226 lung = settings: 10 µM
# COLO 205 colon = settings: 10 µM unless noted
SMILES,growth (NCI-H322M lung),growth (HOP-62 NSCLC),growth (NCI-H460 lung),growth (HOP-92 NSCLC),growth (NCI-H522 lung),growth (A549/ATCC NSCLC),growth (786-0 renal),growth (DU-145 prostate),growth (K-562 leukemia),growth (MALME-3M melanoma),growth (MDA-MB-231 breast),growth (RXF 393 renal),growth (SF-268 CNS),growth (SF-295 CNS),growth (SF-539 CNS),growth (UACC-257 melanoma),growth (M14 melanoma),growth (NCI-H226 lung),growth (COLO 205 colon)
Cc1ccc(S(=O)(=O)N2CCc3ccc(O)c4c3C2Cc2cc(Cl)ccc2-4)cc1 (stereo not drawn),78.3%,69.2%,33.6%,62.8%,18.4%,53.9%,88.2%,85.5%,24.7%,57%,82.4%,71%,61.9%,84.7%,58.2%,63.4%,68.7%,–,–
COc1cccc(OC(=O)c2ccccc2)c1OC(=O)c1ccccc1,–,61.7%,81.6%,40%,–,78%,101%,87.7%,37.4%,–,75.4%,86.3%,72.4%,83.6%,92%,87%,47.5%,109%,108%
Cc1cc[n+](CCc2ccccc2)cc1,–,–,–,–,–,89.4%,–,–,–,–,–,108%,–,–,–,–,–,102%,–
COc1ccc(-c2c3c(N)c4c(nc3nc3c2c(C)nn3-c2ccccc2)CCCC4)cc1,–,89.3%,73.8%,28.9%,60.6%,76.6%,70.8%,80.4%,11.9%,113%,76.1%,84.2%,86%,84.9%,91.8%,108%,87.9%,86.9%,73.4%
CCCC1=NNC(=O)C1,–,99%,109%,90.7%,94%,95.9%,95.8%,125%,100%,101%,122%,113%,108%,97.5%,89.8%,90.9%,104%,108%,99.3%
ONc1nc(NO)c2[nH]cnc2n1,–,83.9%,86.7%,80.8%,97%,101%,86.9%,74.6%,23%,90.8%,77.4%,86.1%,58.8%,91%,103%,105%,76.7%,82.8%,112%
COc1nc2c(cc1S(=O)(=O)c1ccccc1)CCc1c-2cnn1-c1ccccc1,–,81.3%,77.5%,22.1%,47.9%,57.7%,76.5%,95.4%,54.1%,69.2%,89.2%,94.4%,86.8%,84.9%,79%,78.2%,80.7%,87.2%,96.3%
COc1nc2c(cc1S(=O)(=O)c1ccccc1)CCc1c-2cnn1-c1cccc(Cl)c1,–,90.7%,80.6%,46.6%,75.6%,66.2%,72.8%,97%,61.4%,78.7%,89.7%,76.7%,87.2%,80.2%,81.7%,78.7%,83.4%,80.3%,–
C=CCCCCCCCCC(=O)[O-].C=CCCCCCCCCC(=O)[O-].[Zn+2],–,–,–,–,–,–,–,–,–,–,106%,–,–,–,–,–,–,–,–
O=C(c1ccccc1)C(Br)C(Br)c1cccc([N+](=O)[O-])c1 (stereo not drawn),101%,–,90.2%,65.1%,-68.8% (active),92.7%,90.1%,76%,–,-43.1% (active),59.9%,-78.8% (active),72.1%,88.5%,38.1%,19.8%,34.3%,–,-95% (active)
CSc1ccc(OC(C)=O)cc1C,–,79.4%,104%,97.2%,105%,101%,98.1%,94%,114%,95.5%,113%,98.5%,94.3%,97.7%,98.5%,97.6%,101%,98.3%,104%
CC(=O)Nc1ccc(S(=O)(=O)N/N=C\c2ccc(Cl)c(Cl)c2)cc1,–,100%,101%,72.1%,–,93.8%,113%,110%,116%,–,110%,123%,100%,108%,111%,103%,102%,100%,109%
CN1CCN(CCCn2c3c(sc4ncccc43)c(=O)n3nnc(-c4ccccc4)c23)CC1,–,-75.8% (active),-70.7% (active),59.6%,-73.5% (active),-74.7% (active),95.4%,-18.2% (active),1.27% (active),–,-83.5% (active),75.3%,91%,98.6%,-96% (active),99.2%,78.4%,96.2%,63.6%
N#C[S-].[Au+].c1ccc(CN2[CH-]N(Cc3ccccc3)C(c3ccccc3)=C2c2ccccc2)cc1,–,–,–,–,–,–,–,–,–,–,–,–,–,-14.8% (active),–,–,–,–,–
COc1ccc(/C=C(\C#N)c2ccc(OC)cc2)cc1,–,67.1%,50.9%,–,–,54.3%,90.1%,72.3%,20.1%,–,72.8%,65.3%,78.4%,47%,79.7%,83.8%,61.9%,82.7%,–
